# From the supplement of paper PMC6992640
# Test system: WHIM2 (cells of a triple-negative basal-like breast cancer xenograft)
# Test: cell viability of combination (% of vehicle); higher = less cytotoxic
# Conditions: 1 µM; 72 h; partner dose: 10 nM
# Description: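 PDX cells were treated for 72 h with each drug at 1 µM plus afatinib (10 nM; 1 µM for WHIM30). Luciferase viability is expressed as percent of vehicle.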
row,Structure (SMILES),cell viability of combination
1,CC(C)CC(NC(=O)C(CCc1ccccc1)NC(=O)CN1CCOCC1)C(=O)NC(Cc1ccccc1)C(=O)NC(CC(C)C)C(=O)C1(C)CO1 (centres undefined) [Carfilzomib (PR-171)] + CN(C)C/C=C/C(=O)Nc1cc2c(Nc3ccc(F)c(Cl)c3)ncnc2cc1O[C@H]1CCOC1 [Afatinib],26.7
2,CC(C)(C)Cn1c(N)nc2ccc(-c3[nH]c(C(C)(C)C)nc3-c3ccc(F)cc3)nc21.CS(=O)(=O)O.CS(=O)(=O)O + CN(C)C/C=C/C(=O)Nc1cc2c(Nc3ccc(F)c(Cl)c3)ncnc2cc1O[C@H]1CCOC1 [Afatinib],35.4
3,CCCCc1oc2ccc(NS(C)(=O)=O)cc2c1C(=O)c1ccc(OCCCN(CCCC)CCCC)cc1 [Dronedarone] + CN(C)C/C=C/C(=O)Nc1cc2c(Nc3ccc(F)c(Cl)c3)ncnc2cc1O[C@H]1CCOC1 [Afatinib],44.1
4,C=C1C(=CC=C2CCCC3(C)C2CCC3C(C)C=CC(C)C(C)C)CC(O)CC1O (centres undefined) [Doxercalciferol] + CN(C)C/C=C/C(=O)Nc1cc2c(Nc3ccc(F)c(Cl)c3)ncnc2cc1O[C@H]1CCOC1 [Afatinib],37.1
5,Cc1nc(NC(=O)N2CCCC2C(N)=O)sc1-c1ccnc(C(C)(C)C(F)(F)F)c1 (centres undefined) + CN(C)C/C=C/C(=O)Nc1cc2c(Nc3ccc(F)c(Cl)c3)ncnc2cc1O[C@H]1CCOC1 [Afatinib],37.9
6,CNCCCC12CCC(c3ccccc31)c1ccccc12.Cl [Maprotiline HCl] + CN(C)C/C=C/C(=O)Nc1cc2c(Nc3ccc(F)c(Cl)c3)ncnc2cc1O[C@H]1CCOC1 [Afatinib],46
7,COc1ccc(CN2CCN(C(c3ccc(F)cc3)c3ccc(F)cc3)CC2)c(OC)c1OC.Cl.Cl [Lomerizine HCl] + CN(C)C/C=C/C(=O)Nc1cc2c(Nc3ccc(F)c(Cl)c3)ncnc2cc1O[C@H]1CCOC1 [Afatinib],50.9
8,CN1CCN(CCCN2c3ccccc3Sc3ccc(C(F)(F)F)cc32)CC1.Cl.Cl [Trifluoperazine 2HCl] + CN(C)C/C=C/C(=O)Nc1cc2c(Nc3ccc(F)c(Cl)c3)ncnc2cc1O[C@H]1CCOC1 [Afatinib],44
9,CCc1c(Cl)c(O)c(Cl)c(O)c1C(=O)OC1C(C)OC(OCC2=CC=CCC(O)C(C)=CC(CC)C(OC3OC(C)(C)C(OC(=O)C(C)C)C(O)C3O)C(C)=CC(C)=CCC(C(C)O)OC2=O)C(OC)C1O (centres undefined) [Fidaxomicin] + CN(C)C/C=C/C(=O)Nc1cc2c(Nc3ccc(F)c(Cl)c3)ncnc2cc1O[C@H]1CCOC1 [Afatinib],51.9
10,CCC(=C(c1ccccc1)c1ccc(OCCN(C)C)cc1)c1ccccc1.O=C(O)CC(O)(CC(=O)O)C(=O)O [Tamoxifen Citrate] + CN(C)C/C=C/C(=O)Nc1cc2c(Nc3ccc(F)c(Cl)c3)ncnc2cc1O[C@H]1CCOC1 [Afatinib],51
11,Clc1ccc(C(Cn2ccnc2)OCc2ccc(Sc3ccccc3)cc2)c(Cl)c1.O=[N+]([O-])O (centres undefined) [Fenticonazole Nitrate] + CN(C)C/C=C/C(=O)Nc1cc2c(Nc3ccc(F)c(Cl)c3)ncnc2cc1O[C@H]1CCOC1 [Afatinib],49.9
12,CN1CCN(c2ccc(C(=O)/N=c3\[nH][nH]c4ccc(Cc5cc(F)cc(F)c5)cc34)c(NC3CCOCC3)c2)CC1 [Entrectinib] + CN(C)C/C=C/C(=O)Nc1cc2c(Nc3ccc(F)c(Cl)c3)ncnc2cc1O[C@H]1CCOC1 [Afatinib],38.5
13,Clc1ccc(COC(Cn2ccnc2)c2ccc(Cl)cc2Cl)c(Cl)c1.O=[N+]([O-])O (centres undefined) [Miconazole Nitrate] + CN(C)C/C=C/C(=O)Nc1cc2c(Nc3ccc(F)c(Cl)c3)ncnc2cc1O[C@H]1CCOC1 [Afatinib],52.2
14,COC(=O)C12CCC(C)(C)CC1C1C(=O)C=C3C4(C)C=C(C#N)C(=O)C(C)(C)C4CCC3(C)C1(C)CC2 (centres undefined) [Bardoxolone methyl] + CN(C)C/C=C/C(=O)Nc1cc2c(Nc3ccc(F)c(Cl)c3)ncnc2cc1O[C@H]1CCOC1 [Afatinib],30.4
